Our source for the growth inhibition values is PubChem BioAssay (NCI).

The panel holds about 79,000 compounds, 15% with a hit somewhere; the sample as a whole holds those more often. Unmarked numbers belong to inactive results. The source made the active and inactive calls. Rule as the data show it: active = growth inhibition above about 70%; inactive = the rest.

Assay [1] is described as follows: NCI Yeast Anticancer Drug Screen. Data for the rad50 strain (AID 155).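 Also: 0% = growth of vehicle-only cultures of the same strain.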 To be noted: S. cerevisiae rad50 strain growth inhibition, active compounds read high. The essentials:
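Vehicle-treated cultures provide the reference for the growth inhibition reported for compound-exposed, repair-deficient yeast.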

Assay [2] in a line: NCI Yeast Anticancer Drug Screen. Data for the mec2-1 strain (AID 157). To be noted: S. cerevisiae mec2-1 strain, active compounds read high. The essentials: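 Yeast mec2-1 mutant treated with compound. Readout: growth inhibition vs vehicle controls.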
Assay [3] can be described thus: NCI Yeast Anticancer Drug Screen. Data for the sgs1 mgt1 strain (AID 161).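 Also: 0% = growth of cultures given vehicle only.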 Conditions: S. cerevisiae sgs1 mgt1 strain, active compounds read high. The essentials: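 Inhibition of yeast growth, normalised to vehicle-treated controls, is reported for a strain bearing genetic alterations in DNA damage repair.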
A short description of assay [4]: NCI Yeast Anticancer Drug Screen. Data for the cln2 rad14 strain (AID 165).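 Also: 0% = growth equal to vehicle treated cultures.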 To be noted: S. cerevisiae cln2 rad14 strain, active compounds read high. The essentials: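 cln2 rad14 yeast strain; compound exposure; growth inhibition read vs vehicle controls.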
A short description of assay [5]: NCI Yeast Anticancer Drug Screen. Data for the bub3 strain (AID 167). Conditions: S. cerevisiae bub3 mutant strain, active compounds read high. The essentials: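 Mutant yeast screening strain plus compound; vehicle-treated cultures serve as the 0% inhibition reference.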
Assay [6] is described as follows: NCI Yeast Anticancer Drug Screen. Data for the mlh1 rad18 strain (AID 175). Conditions: S. cerevisiae mlh1 rad18 strain growth inhibition, active compounds read high. The essentials: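 Yeast w/ defined DNA-repair lesions; compound exposure; growth vs vehicle controls → % inhibition.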
The mark [7] stands for this setting: at 5.0 µM (retest, dose inferred, filed as 0.5).
The mark [8] stands for this setting: at 50.0 µM (retest, dose inferred, filed as 5.0).

With `Oc1cc(CNCc2ccccc2)c(O)c(CNCc2ccccc2)c1`, the growth inhibition in assay [1] (setting [7]) was 10%; in assay [1] (setting [8]), 10%; in assay [1] (at 50.0 µM), -4%; in assay [2] (setting [7]) it was 17%; in assay [2] (setting [8]), 24%; in assay [2] (at 50.0 µM), 31.9%. Besides, the growth inhibition in assay [3] (setting [7]) was 5%; in assay [3] (setting [8]), 11%; in assay [3] (at 50.0 µM), 5.25%; in assay [4] (setting [7]) it was 3%; in assay [4] (setting [8]), -13%; in assay [4] (at 50.0 µM) it was 38.2%. Moreover, the growth inhibition was -1% in assay [5] (setting [7]); -4% in assay [5] (setting [8]); 1.95% in assay [5] (at 50.0 µM); 8% in assay [6] (setting [7]); 15% in assay [6] (setting [8]); 17% in assay [6] (at 50.0 µM).

Turning to `Cc1ccccc1NC(=O)Cc1csc(N=Nc2c(O)[nH]c3ccccc23)n1`, the growth inhibition in assay [1] (setting [7]) is 18%; in assay [1] (setting [8]), 17%; in assay [1] (at 50.0 µM), -33.6%; in assay [2] (setting [7]) it was 1%; in assay [2] (setting [8]), 1%; in assay [2] (at 50.0 µM) it was -42.9%. The growth inhibition is 1% in assay [3] (setting [7]); -2% in assay [3] (setting [8]); -6.95% in assay [3] (at 50.0 µM); 9% in assay [4] (setting [7]); -6% in assay [4] (setting [8]); -12.1% in assay [4] (at 50.0 µM). The growth inhibition in assay [5] (setting [7]) was 25%; in assay [5] (setting [8]) it was 25%; in assay [5] (at 50.0 µM), -11.1%; in assay [6] (setting [7]), 15%; in assay [6] (setting [8]), 17%; in assay [6] (at 50.0 µM), -27.7%.

On to `C=C1C(=O)O[C@@H]2C[C@@]3(C)CCC[C@H](C)C3=C[C@H]12` (tested in a mixture with another compound), for which the growth inhibition is 9% in assay [1] (setting [7]); 96% (active) in assay [1] (setting [8]); 91.8% (active) in assay [1] (at 50.0 µM); 14% in assay [2] (setting [7]); 97% (active) in assay [2] (setting [8]); 93% (active) in assay [2] (at 50.0 µM). The growth inhibition in assay [3] (setting [7]) is 4%; in assay [3] (setting [8]), 97% (active); in assay [3] (at 50.0 µM), 92.3% (active); in assay [4] (setting [7]), 30%; in assay [4] (setting [8]), 91% (active); in assay [4] (at 50.0 µM), 90% (active). For the same molecule, the growth inhibition is 13% in assay [5] (setting [7]); 98% (active) in assay [5] (setting [8]); 91.2% (active) in assay [5] (at 50.0 µM); 19% in assay [6] (setting [7]); 98% (active) in assay [6] (setting [8]); 91.5% (active) in assay [6] (at 50.0 µM).

As to `CCCCCCCC/C(C=O)=C\c1ccccc1`, the growth inhibition is -3% in assay [1] (setting [7]); -25% in assay [1] (setting [8]); 77.8% (active) in assay [1] (at 50.0 µM); -21% in assay [2] (setting [7]); -2% in assay [2] (setting [8]); 72.8% (active) in assay [2] (at 50.0 µM). Besides, the growth inhibition in assay [3] (setting [7]) is -3%; in assay [3] (setting [8]), 3%; in assay [3] (at 50.0 µM) it was 78.2% (active); in assay [4] (setting [7]) it was -1%; in assay [4] (setting [8]), 7%; in assay [4] (at 50.0 µM) it was 45%. Moreover, the growth inhibition in assay [5] (setting [7]) is -11%; in assay [5] (setting [8]) it was -19%; in assay [5] (at 50.0 µM) it was 64.8%; in assay [6] (setting [7]) it was -3%; in assay [6] (setting [8]), -13%; in assay [6] (at 50.0 µM) it was 77.9% (active).

For the molecule `S=c1[nH]c2cc(Cl)ccc2s1.[Zn+2]`, the growth inhibition was -2% in assay [1] (setting [7]); 91% (active) in assay [1] (setting [8]); 95.3% (active) in assay [1] (at 50.0 µM); 8% in assay [2] (setting [7]); 96% (active) in assay [2] (setting [8]); 97.8% (active) in assay [2] (at 50.0 µM). Also, the growth inhibition in assay [3] (setting [7]) is 3%; in assay [3] (setting [8]) it was 97% (active); in assay [3] (at 50.0 µM) it was 93.3% (active); in assay [4] (setting [7]) it was -2%; in assay [4] (setting [8]) it was 95% (active); in assay [4] (at 50.0 µM), 96.7% (active). Besides, the growth inhibition in assay [5] (setting [7]) is 12%; in assay [5] (setting [8]) it was 92% (active); in assay [5] (at 50.0 µM), 97% (active); in assay [6] (setting [7]), 0%; in assay [6] (setting [8]), 96% (active); in assay [6] (at 50.0 µM), 97.5% (active).

Turning to `CC(=O)Oc1c(C2CCCCC2)cc([N+](=O)[O-])cc1[N+](=O)[O-]`, the growth inhibition in assay [1] (setting [7]) was 96% (active); in assay [1] (setting [8]), 99% (active); in assay [1] (at 50.0 µM), 99.5% (active); in assay [2] (setting [7]) it was 91% (active); in assay [2] (setting [8]) it was 99% (active); in assay [2] (at 50.0 µM), 99.7% (active). For the same molecule, the growth inhibition is 98% (active) in assay [3] (setting [7]); 99% (active) in assay [3] (setting [8]); 99.5% (active) in assay [3] (at 50.0 µM); 79% (active) in assay [4] (setting [7]); 99% (active) in assay [4] (setting [8]); 98% (active) in assay [4] (at 50.0 µM). For the same molecule, the growth inhibition in assay [5] (setting [7]) is 85% (active); in assay [5] (setting [8]), 99% (active); in assay [5] (at 50.0 µM), 99.5% (active); in assay [6] (setting [7]), 97% (active); in assay [6] (setting [8]), 98% (active); in assay [6] (at 50.0 µM) it was 99.6% (active).

Turning to `CC1(c2ccccc2)NC(=O)N(CC(=O)N(c2ccccc2)c2ccccc2)C1=O` (configuration not stated), the growth inhibition in assay [1] (setting [7]) was 12%; in assay [1] (setting [8]) it was 28%; in assay [1] (at 50.0 µM), 49.4%; in assay [2] (setting [7]), 15%; in assay [2] (setting [8]), 33%; in assay [2] (at 50.0 µM), 23.6%. Moreover, the growth inhibition in assay [3] (setting [7]) is 9%; in assay [3] (setting [8]) it was 30%; in assay [3] (at 50.0 µM), 33.5%; in assay [4] (setting [7]) it was 14%; in assay [4] (setting [8]), 55%; in assay [4] (at 50.0 µM) it was 40.5%. Moreover, the growth inhibition in assay [5] (setting [7]) was 8%; in assay [5] (setting [8]) it was 38%; in assay [5] (at 50.0 µM), 33.7%; in assay [6] (setting [7]), 12%; in assay [6] (setting [8]), 39%; in assay [6] (at 50.0 µM), 52.1%.

Take `O=C1/C(=C/c2cccc([N+](=O)[O-])c2)Sc2scc(-c3ccc([N+](=O)[O-])cc3)[n+]21`: the growth inhibition in assay [1] (setting [7]) was 7%; in assay [1] (setting [8]), 97% (active); in assay [1] (at 50.0 µM) it was 85.2% (active); in assay [2] (setting [7]), -3%; in assay [2] (setting [8]), 98% (active); in assay [2] (at 50.0 µM), 62%. The growth inhibition was 6% in assay [3] (setting [7]); 97% (active) in assay [3] (setting [8]); 94.9% (active) in assay [3] (at 50.0 µM); -15% in assay [4] (setting [7]); 97% (active) in assay [4] (setting [8]); 59.1% in assay [4] (at 50.0 µM). In addition, the growth inhibition is -18% in assay [5] (setting [7]); 98% (active) in assay [5] (setting [8]); 93.1% (active) in assay [5] (at 50.0 µM); 11% in assay [6] (setting [7]); 97% (active) in assay [6] (setting [8]); 93.8% (active) in assay [6] (at 50.0 µM).

As to `Cc1nn(C(=O)c2ccccc2O)c2c1C(c1ccc3ccccc3c1O)SC(N)=N2` (configuration not stated), the growth inhibition in assay [1] (setting [7]) is 8%; in assay [1] (setting [8]), 97% (active); in assay [1] (at 50.0 µM), 97.1% (active); in assay [2] (setting [7]) it was 0%; in assay [2] (setting [8]), 95% (active); in assay [2] (at 50.0 µM), 92.5% (active). Moreover, the growth inhibition in assay [3] (setting [7]) was -4%; in assay [3] (setting [8]) it was 96% (active); in assay [3] (at 50.0 µM), 96.8% (active); in assay [4] (setting [7]), -9%; in assay [4] (setting [8]), 59%; in assay [4] (at 50.0 µM), 92.1% (active). In addition, the growth inhibition in assay [5] (setting [7]) was -13%; in assay [5] (setting [8]), 97% (active); in assay [5] (at 50.0 µM), 97.8% (active); in assay [6] (setting [7]), 9%; in assay [6] (setting [8]), 98% (active); in assay [6] (at 50.0 µM) it was 97.7% (active).
